# High-throughput results (PubChem BioAssay)
# Hits are enriched below; roughly 2.2% of the tested compounds scored in any of these assays.
# BaF3 parental: counter-screen for JAK2V617F inhibitors: parental Ba/F3 viability inhibitors. CellTiter-Glo ATP luminescence. inhibition, % at 5.6 µM. hit rate 1.1% among 220,000;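 active = inhibition above a per-campaign cutoff, the mean inhibition of all tested compounds plus 3 SD, cut at about 27% in these data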;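 note: 0% = DMSO wells and 100% = JAK Inhibitor I control wells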
# IEC-6 tox: IEC-6 cytotoxicity, counter-screen for KLF5 inhibitors; luminescence viability; inhibition, % at 5 µM; hit rate 0.78% among 290,000; AID 1825; in the data active = inhibition above about 22%;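 note: 0% = plate median of test compound wells and 100% = cytotoxic reference compound wells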
# KLF5 inh: kruppel-like factor 5 inhibition | inhibition, % at 5 µM | hit rate 0.23% among 290,000 | DLD-1 KLF5 promoter-luciferase reporter, luminescence;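 active = inhibition above a per-plate limit of that plate's mean compound inhibition plus 3 SD, cut at about 60% in these data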;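 note: 0% = DMSO wells and 100% = LY294002 at 200 µM; higher means less KLF5 promoter-driven luciferase light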
# aSyn 5UTR inh: MLPCN primary screen, SNCA 5' untranslated region | hit rate 0.82% among 300,000 | AID 1813 | inhibition, % (tested at 7.5 µM) | alpha-synuclein 5'UTR reporter, inhibitor activity; in the data active = inhibition above about 60%;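 note: H4 neuroglioblastoma cells stably carrying SNCA 5'UTR luciferase fusion; 0% = DMSO wells and 100% = positive control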
# APP transl inh: APP translation inhibition | SH-SY5Y APP 5'UTR-luciferase reporter, luminescence | hit rate 0.82% among 190,000 | inhibition, % at 2 µM;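 active = inhibition above a set limit, derived from the sample mean plus 3 SD, cut at about 45% in these data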
# Ba/F3 V617F tox: reduce viability of Ba/F3 cells dependent on JAK2V617F; inhibition, % at 5.6 µM; AID 1446; hit rate 1.1% among 220,000; Ba/F3 EpoR-JAK2V617F viability, ATP luminescence;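 active = inhibition above the campaign mean plus 3 SD over all tested compounds, cut at about 24% in these data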;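 note: cytokine-independent growth of Ba/F3 cells driven by EpoR plus mutant JAK2; 0% = DMSO-treated cells and 100% = JAK inhibitor I control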
# An asterisk follows results filed as active; · = not tested or not shown.
SMILES,BaF3 parental,IEC-6 tox,KLF5 inh,aSyn 5UTR inh,APP transl inh,Ba/F3 V617F tox
Oc1c(C(Nc2cccc(C(F)(F)F)c2)c2cccnc2)ccc2cccnc12 (configuration not stated),3,-2,-7,-27,3,-3
Cc1nn(-c2ccc3ccccc3c2)c(=O)c2ccccc12,4,10,-51,-183,-142,5
O=[N+]([O-])c1cccnc1Oc1cccnc1,0,-8,-13,5,·,-3
O=C1COc2ccc(S(=O)(=O)NCc3ccccc3)cc2N1,·,2,-16,-9,·,·
CCOC(=O)c1[nH]c(C)c(CN(C(C)=O)c2ccc(OCC)cc2)c1C,12,32*,38,-23,-3,8
CSC1=NSC2=NC(=O)/C(=C\c3ccc(OC(=O)c4ccco4)cc3)C(=N)N12,·,2,-89,-46,·,·
CC(C)N(Cc1nccn1C)C(=O)c1cc(COc2ccc3ncccc3c2)on1,0,-2,-8,13,-7,-2
COCCn1c(=S)[nH]c2cc(C(=O)N3CCN(c4ccccc4OC)CC3)ccc2c1=O,2,7,-5,·,8,-1
Nc1ccc(-c2cc3ccccc3oc2=O)cc1,·,3,37,106*,·,·
N#CCSc1nnc(Nc2ccccc2)s1,4,-4,0,-19,11,-2
COc1ccccc1-n1nc(C(=O)O)c2ccccc2c1=O,69*,-3,-52,7,-14,-3
Nc1c(Cl)ncnc1N/N=C/c1ccc2ccccc2n1,5,8,-16,·,66*,-1
Cc1ccc(Cn2ccc(=O)c(OCc3ccccc3)c2C)cc1,-2,0,-76,-110,-35,-5
Cc1cccc(CCN=C(N)NS(=O)(=O)c2ccccc2)c1,·,-1,-9,-18,·,·
COC(=O)c1ccc(C)c(NS(=O)(=O)c2ccc(OC)c(OC)c2)c1,2,-9,-28,0,-9,-4
COC(=O)c1ccccc1NC(=O)CSc1nnc(-c2ccncc2)o1,8,-10,-8,21,26,-1
CCCCN(CC)S(=O)(=O)c1ccc(C(=O)Nc2nnc(-c3ccccc3Cl)o2)cc1,-1,-3,-13,76*,-3,-2
O=C(O)CC(=O)Nc1ccc(Oc2ccc(C(F)(F)F)cn2)c(Cl)c1,8,2,-4,65*,1,0
CC(=O)[C@@]1(O)C(C)CC2C3C=C(C)C4=Cc5c(cnn5-c5ccccc5)C[C@]4(C)C3C(O)C[C@@]21C (some centres not stated),0,27*,-33,81*,·,9
O=C1CN(C(=O)CC2C(=O)NCCN2Cc2ccccc2C(F)(F)F)CCN1 (configuration not stated),·,0,4,-10,·,·
COc1ccc(C(=O)Nc2sc3c(c2C(=O)O)CC(C)(C)OC3)cc1,6,-7,16,63*,-2,-2
COc1cc(NC(=O)CN2CCCCC2C)c(C)cc1[N+](=O)[O-] (configuration not stated),6,4,-50,23,-9,1
O=C(Nc1nc2ccc(F)cc2s1)c1ccccn1,13,71*,60,102*,-30,6
O=C(N/N=C\c1cc(Cl)ccc1O)c1ccc(S(=O)(=O)N2CCCCC2)cc1,5,2,9,113*,73*,-3
Clc1ccc(Cn2ncc3c(NCc4ccco4)ncnc32)c(Cl)c1,15,28*,12,29,9,6
SMILES,BaF3 parental,IEC-6 tox,KLF5 inh,aSyn 5UTR inh,APP transl inh,Ba/F3 V617F tox
COc1ccccc1N1CCN(C(=O)c2noc(C(C)C)c2[N+](=O)[O-])CC1,·,2,-27,0,·,·
CC(=O)c1ccc(N2CCN(S(=O)(=O)c3c(C(=O)N4CCCCC4)c(C)n(C)c3C)CC2)cc1,·,-1,-28,-45,·,·
O=C(C/C=N/OCc1c(Cl)cccc1Cl)c1cnc(-c2ccccc2)s1,72*,-5,-12,-17,-13,-6
COc1cc(CSc2nnnn2-c2ccc(C)cc2)cc(OC)c1OC,53*,3,-18,15,-7,35*
Cc1cc(-c2ccccc2)nc2[n+]1CCN2C,62*,-3,-6,-8,-12,68*
COc1ccc2cc1Oc1ccc(cc1)C[C@H]1c3cc(c(OC)cc3CCN1C)Oc1c(OC)c(OC)cc3c1[C@H](C2)N(C)CC3,·,·,·,36,·,·
C#CCSc1nccc(-c2nn(-c3ccc(C)cc3)ccc2=O)n1,4,5,-40,12,·,-1
Cc1ccc(Nc2ncc(C(=O)NCCCN3CCN(C)CC3)c3ccccc23)cc1Cl,64*,13,3,4,10,65*
COCCCNC(=S)N1CCN(c2ccc([N+](=O)[O-])cc2)CC1,10,0,-12,29,-6,0
CCCOc1ccc(C(=O)NNC(=S)NC(=O)CC)cc1,1,8,-6,85*,-2,5
CCN1CCC(C(N)=O)CC1,2,-1,-4,-22,-10,0
CCc1ccc(-c2nc(CSCC(=O)NCc3ccco3)c(C)o2)cc1,5,0,42,77*,47*,2
COc1ccc(C2CC(=O)c3cnc(NC(=O)c4ccccc4)nc3C2)cc1OC (configuration not stated),11,5,6,5,-2,4
NC(=O)c1sc2nc3c(c(-c4ccco4)c2c1N)CCC3,5,-18,19,20,10,4
Cc1cc(NC(=O)CCC(=O)N(Cc2ccco2)C2(C(=O)NC3CCCCC3)CCCCC2)no1,·,8,-12,-21,·,·
Cc1ccc(Cl)cc1N1CCN(C(CC(C)C)c2nnnn2CC2CCCO2)CC1 (configuration not stated),3,-4,-10,-15,6,-2
COc1ccc(OC)c(NC(=O)Nc2nnc(N3CCC(C)CC3)s2)c1,10,1,0,-8,48*,3
O=C(Nc1ccc(S(=O)(=O)N2CCOCC2)cc1)c1ccc([N+](=O)[O-])s1,·,·,·,-43,·,·
Cc1ccc2cc(CN(CC3CCCO3)C(=S)Nc3ccccc3)c(=O)[nH]c2c1C (configuration not stated),8,8,-16,72*,53*,1
Cc1ccc(C(=O)NCCc2ccccc2)cc1,·,-10,58,71*,·,·
Cc1noc(C)c1S(=O)(=O)N1CCC(C(=O)Nc2ccccn2)CC1,40*,2,-16,10,11,2
CCN1CCN(c2ccc(S(=O)(=O)N3CCCCC3)cc2NC(=O)c2ccc([N+](=O)[O-])o2)CC1,·,·,·,-32,·,·
CC1(C)CC(=O)c2sc(NC(=O)CN3CCCCC3)nc2C1,2,0,26,-8,54*,0
CCc1ccc2c(c1)C1(C(=O)N2)N2CCCC2C(C(=O)c2ccc3ccccc3c2)C12C(=O)Nc1ccccc12 (configuration not stated),4,-9,1,-127,-19,-3
O=C(NCCCCc1ccccc1)c1ccccc1,2,-1,-20,11,21,-1
CC(C)=CCC/C(C)=C/CCC(C)NCCN1CCNCC1 (configuration not stated),16,34*,-19,-22,-6,4
C#CC[N+](C)(C)CCCCCCCCCC,79*,21,28,75*,-4,79*
